Data reported in PubChem BioAssay (NCI).
This is part of a sample that, as a whole, favours compounds with a hit. Of some 83,000 tested, about 20% had one in any assay.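 Note: values are percent growth. 100 is the growth of untreated cells, values between 100 and 0 indicate rising inhibition; between -100 and 0 indicates cell death.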 Unmarked numbers belong to inactive results. Active and inactive are the calls of the source. The calls were made as follows: active = growth percent below 10; inactive = the rest.

Key:
Test in all cases: NCI-60 one-dose screen, 48 h (100 = growth as untreated, 0 = no growth, -100 = all killed)
Settings in all cases: 10 µM unless noted
T-47D breast = tested on: T-47D breast
BT-549 breast = tested on: BT-549 breast
MDA-MB-435 melanoma = tested on: MDA-MB-435 melanoma
SW-620 colon = tested on: SW-620 colon
MCF7 breast = tested on: MCF7 breast
HCT-116 colon = tested on: HCT-116 colon
HCC-2998 colon = tested on: HCC-2998 colon
KM12 colon = tested on: KM12 colon

CC1(C)C2CC1C1(/C=N/NC(N)=S)C(C2)C(C#N)(C#N)C1(C#N)C#N (stereo not given)
growth (T-47D breast): 64.1% | growth (BT-549 breast): 96.3% | growth (MDA-MB-435 melanoma): 88.6% | growth (SW-620 colon): 50% | growth (MCF7 breast): 59.2% | growth (HCT-116 colon): 40.7% | growth (HCC-2998 colon): 94.1% | growth (KM12 colon): 95.7%

O=[N+]([O-])c1ccc(Oc2nc(Nc3ccc(O[C@H]4CO[C@H]5[C@@H]4OC[C@@H]5O)c(Cl)c3)ncc2F)c(Cl)c1
growth (T-47D breast): 11.9% | growth (BT-549 breast): 31.8% | growth (MDA-MB-435 melanoma): 10.9% | growth (SW-620 colon): 35.7% | growth (MCF7 breast): 21.2% | growth (HCT-116 colon): 25% | growth (HCC-2998 colon): 69.3% | growth (KM12 colon): 11.2%

Cc1c(C(=O)NCCN2CCOCC2)cn2ncnc(Oc3ccc(NC(=O)Nc4ccc(Cl)c(C(F)(F)F)c4)cc3)c12
growth (T-47D breast): 15% | growth (BT-549 breast): 45.6% | growth (MDA-MB-435 melanoma): 18% | growth (SW-620 colon): 0.917% (active) | growth (MCF7 breast): 7.07% (active) | growth (HCT-116 colon): 8.49% (active) | growth (HCC-2998 colon): 51.1% | growth (KM12 colon): 19.6%

NCCCNc1nc2ccccc2c2c(=O)c3cccc(F)c3sc12
growth (T-47D breast): 60.3% | growth (BT-549 breast): 91.2% | growth (MDA-MB-435 melanoma): 16.5% | growth (SW-620 colon): -62.5% (active) | growth (MCF7 breast): 19.9% | growth (HCT-116 colon): -72.5% (active) | growth (HCC-2998 colon): -46% (active) | growth (KM12 colon): 4% (active)

CCCCNc1nc(NN2C(=O)c3cccc4cccc(c34)C2=O)nc(-n2cnc3ccccc32)n1
growth (T-47D breast): 74.7% | growth (BT-549 breast): 98.8% | growth (MDA-MB-435 melanoma): 99.2% | growth (SW-620 colon): 109% | growth (MCF7 breast): 72.6% | growth (HCT-116 colon): 88.3% | growth (HCC-2998 colon): 105% | growth (KM12 colon): 25.4%

NC1=NC(c2cccc(Br)c2)c2sc3ccc(Cl)cc3c2N1 (stereo not given)
growth (T-47D breast): 88.8% | growth (BT-549 breast): 122% | growth (MDA-MB-435 melanoma): 98.2% | growth (SW-620 colon): 103% | growth (MCF7 breast): 75.4% | growth (HCT-116 colon): 97.9% | growth (HCC-2998 colon): 114% | growth (KM12 colon): 93.7%

CCN(CC)CCCNc1nc2ccccc2c2c(=O)c3cc(Cl)ccc3sc12
growth (T-47D breast): 61.3% | growth (BT-549 breast): 91.2% | growth (MDA-MB-435 melanoma): -4.23% (active) | growth (SW-620 colon): 14.3% | growth (MCF7 breast): 44.4% | growth (HCT-116 colon): 20.2% | growth (HCC-2998 colon): 26.5% | growth (KM12 colon): 27%

CCN(CC)Cc1cc(Nc2c3ccc(Cl)cc3nc3ccc(OC)cc23)ccc1O
growth (T-47D breast): 67.5% | growth (BT-549 breast): 81.4% | growth (MDA-MB-435 melanoma): 60.2% | growth (SW-620 colon): 31.7% | growth (MCF7 breast): 17.4% | growth (HCT-116 colon): 12.8% | growth (HCC-2998 colon): 43.6% | growth (KM12 colon): 40.6%

COc1cccc(OC)c1C(=O)N[C@@H]1C(=O)N2[C@@H]1SC(C)(C)[C@@H]2C(=O)O
growth (T-47D breast): 98.3% | growth (BT-549 breast): 95.4% | growth (MDA-MB-435 melanoma): 105% | growth (SW-620 colon): 107% | growth (MCF7 breast): 98% | growth (HCT-116 colon): 97.9% | growth (HCC-2998 colon): 105% | growth (KM12 colon): 107%

COc1ccc(NC(=O)n2nc(/C=C\c3ccc(O)c(OC)c3)cc2/C=C\c2ccc(O)c(OC)c2)cc1
growth (T-47D breast): 34.8% | growth (BT-549 breast): 31.4% | growth (MDA-MB-435 melanoma): -36.3% (active) | growth (SW-620 colon): 27.1% | growth (MCF7 breast): 15.6% | growth (HCT-116 colon): 9.13% (active) | growth (HCC-2998 colon): 74.9% | growth (KM12 colon): 17.9%

Cc1[nH]c(C(=O)Nc2ccc(C(=O)N3CCNCC3)cc2OC(C)C)c(Cl)c1Cl
growth (T-47D breast): 64.1% | growth (BT-549 breast): 93% | growth (MDA-MB-435 melanoma): 35.9% | growth (SW-620 colon): -55.8% (active) | growth (MCF7 breast): 60% | growth (HCT-116 colon): 14.5% | growth (HCC-2998 colon): -45.9% (active) | growth (KM12 colon): 50.9%

Fc1cc2c(cc1Cl)N(c1ncnc3ccc(-c4cnc5cnccn45)cc13)CC2
growth (T-47D breast): 74.9% | growth (BT-549 breast): 83.7% | growth (MDA-MB-435 melanoma): 101% | growth (SW-620 colon): 101% | growth (MCF7 breast): 75.8% | growth (HCT-116 colon): 83.5% | growth (HCC-2998 colon): 90.6% | growth (KM12 colon): 98.1%

COc1cc(CCC[P+](c2ccccc2)(c2ccccc2)c2ccccc2)c(OC)c(OC)c1OC
growth (T-47D breast): 63.5% | growth (BT-549 breast): 72.9% | growth (MDA-MB-435 melanoma): 0.374% (active) | growth (SW-620 colon): 82.6% | growth (MCF7 breast): 39% | growth (HCT-116 colon): 61.9% | growth (HCC-2998 colon): 100% | growth (KM12 colon): 75.9%

CS(=O)(=O)Nc1cc(-c2ccc3ncnc(Nc4cccc(Cl)c4F)c3c2)cnc1Cl
growth (T-47D breast): -4.02% (active) | growth (BT-549 breast): 17.9% | growth (MDA-MB-435 melanoma): 46.2% | growth (SW-620 colon): 46.3% | growth (MCF7 breast): 11% | growth (HCT-116 colon): 46.7% | growth (HCC-2998 colon): 45.3% | growth (KM12 colon): 69.3%

CCCCCCNC(=O)Oc1ccc(/C(=C(\C)c2ccc(OC)cc2)c2ccc(OCCN3CCCCC3)cc2)cc1
growth (T-47D breast): 48% | growth (BT-549 breast): 70.4% | growth (MDA-MB-435 melanoma): 66.7% | growth (SW-620 colon): 55.3% | growth (MCF7 breast): 22.7% | growth (HCT-116 colon): 34.5% | growth (HCC-2998 colon): 80.6% | growth (KM12 colon): 43.5%
